Assay results reported in PubChem BioAssay (NCI).
The panel holds about 83,000 compounds, 20% with a hit somewhere; the sample as a whole holds those more often.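 How to read the values: 0–100, growth inhibition (40 = 60% inhibited); 0, no net growth; -100 to 0, cell death (-40 = 40% of starting cells died; -100 = all dead).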 Active and inactive are the calls of the source. The calls were made as follows: active = growth percent below 10; inactive = the rest.

Tests used:
Assay in all cases: NCI-60 one-dose screen, 48 h (100 = growth as untreated, 0 = no growth, -100 = all killed)
Conditions in all cases: 10 µM unless noted
NCI-H23 lung = tested on: NCI-H23 lung
NCI-H226 lung = tested on: NCI-H226 lung
NCI-H322M lung = tested on: NCI-H322M lung
HOP-62 NSCLC = tested on: HOP-62 NSCLC
NCI-H460 lung = tested on: NCI-H460 lung
HOP-92 NSCLC = tested on: HOP-92 NSCLC
NCI-H522 lung = tested on: NCI-H522 lung
A549/ATCC NSCLC = tested on: A549/ATCC NSCLC
786-0 renal = tested on: 786-0 renal
COLO 205 colon = tested on: COLO 205 colon
DU-145 prostate = tested on: DU-145 prostate
K-562 leukemia = tested on: K-562 leukemia
MALME-3M melanoma = tested on: MALME-3M melanoma
MDA-MB-231 breast = tested on: MDA-MB-231 breast
RXF 393 renal = tested on: RXF 393 renal
SF-268 CNS = tested on: SF-268 CNS
SF-295 CNS = tested on: SF-295 CNS
SF-539 CNS = tested on: SF-539 CNS
UACC-257 melanoma = tested on: UACC-257 melanoma
M14 melanoma = tested on: M14 melanoma

Measured: growth

C=CC(=O)Nc1cccc(-c2nc(SC)nc(Nc3ccccc3OC)c2C#N)c1
inactive: NCI-H23 lung 55.5% | NCI-H226 lung 34.3% | NCI-H322M lung 80% | HOP-62 NSCLC 37.9% | HOP-92 NSCLC 31% | NCI-H522 lung 39.3% | 786-0 renal 11.6% | COLO 205 colon 60.9% | DU-145 prostate 10.8% | MDA-MB-231 breast 33.2% | RXF 393 renal 39.7% | SF-268 CNS 53.5% | SF-295 CNS 80.3% | SF-539 CNS 68.6% | UACC-257 melanoma 57.5% | M14 melanoma 50.4%
active: NCI-H460 lung 5.19% | A549/ATCC NSCLC -6.83% | K-562 leukemia 8.6% | MALME-3M melanoma -10.4%

Oc1cccc2ccc(N/N=C/c3cc(CN4CCOCC4)c(O)c4ncccc34)nc12
active: NCI-H23 lung -2.08% | HOP-62 NSCLC 7.13% | NCI-H460 lung -7.47% | NCI-H522 lung -13.7% | A549/ATCC NSCLC 5.15% | SF-539 CNS 9.66% | M14 melanoma 4.83%
inactive: NCI-H226 lung 26.5% | NCI-H322M lung 27.7% | HOP-92 NSCLC 43.5% | 786-0 renal 19.4% | COLO 205 colon 12.2% | DU-145 prostate 22.4% | K-562 leukemia 13.4% | MALME-3M melanoma 16.3% | MDA-MB-231 breast 20% | RXF 393 renal 10.4% | SF-268 CNS 18.7% | SF-295 CNS 17.5% | UACC-257 melanoma 17.8%

COc1ccccc1NS(=O)(=O)c1ccc2oc(SC(C)C)nc2c1
inactive: NCI-H23 lung 61% | NCI-H226 lung 53.8% | NCI-H322M lung 99.7% | HOP-62 NSCLC 97.3% | NCI-H460 lung 77.2% | HOP-92 NSCLC 79.4% | NCI-H522 lung 65.6% | A549/ATCC NSCLC 75.9% | 786-0 renal 64.2% | COLO 205 colon 109% | DU-145 prostate 98.9% | K-562 leukemia 45.8% | MALME-3M melanoma 81.7% | MDA-MB-231 breast 86.5% | RXF 393 renal 107% | SF-268 CNS 89.8% | SF-295 CNS 88.5% | SF-539 CNS 103% | UACC-257 melanoma 71.8% | M14 melanoma 110%

Cn1ncc2c(=O)nc3c(-c4ccccc4)n[nH]n3c21
inactive: NCI-H23 lung 101% | NCI-H226 lung 91.9% | NCI-H322M lung 80.9% | HOP-62 NSCLC 95.5% | NCI-H460 lung 103% | HOP-92 NSCLC 116% | NCI-H522 lung 73.2% | A549/ATCC NSCLC 101% | 786-0 renal 99.9% | COLO 205 colon 119% | DU-145 prostate 101% | K-562 leukemia 119% | MALME-3M melanoma 98.6% | MDA-MB-231 breast 102% | RXF 393 renal 121% | SF-268 CNS 101% | SF-295 CNS 84.5% | SF-539 CNS 96.2% | UACC-257 melanoma 98.7% | M14 melanoma 104%

CCOc1cc2ncc(C#N)c(Nc3ccc(OCc4cccc(F)c4)c(Cl)c3)c2cc1NC(=O)CCCCC1CCSS1 (stereo not given)
inactive: NCI-H23 lung 101% | NCI-H226 lung 88.9% | NCI-H322M lung 90.8% | HOP-62 NSCLC 94.4% | NCI-H460 lung 98% | HOP-92 NSCLC 78.9% | NCI-H522 lung 66.4% | A549/ATCC NSCLC 73.6% | 786-0 renal 89.1% | COLO 205 colon 103% | DU-145 prostate 97.4% | K-562 leukemia 80.3% | MALME-3M melanoma 125% | MDA-MB-231 breast 96.2% | RXF 393 renal 97.9% | SF-268 CNS 95.7% | SF-295 CNS 106% | SF-539 CNS 108% | UACC-257 melanoma 81% | M14 melanoma 93.1%

CC1=C[C@H]2c3c(c(O)c(O)c4oc5c(C)cccc5c(=O)c34)[C@H](c3cc(O)c(O)c4oc5c(C)cccc5c(=O)c34)[C@H]2C(C)(C)C1
inactive: NCI-H322M lung 21.5% | HOP-92 NSCLC 20.9% | A549/ATCC NSCLC 11.9% | COLO 205 colon 16.3% | DU-145 prostate 23.9% | MALME-3M melanoma 18.9% | MDA-MB-231 breast 23.7% | RXF 393 renal 21.5% | UACC-257 melanoma 23.4% | M14 melanoma 13.7%
active: NCI-H23 lung -15.2% | NCI-H226 lung 0.242% | HOP-62 NSCLC 9.87% | NCI-H460 lung -44.3% | NCI-H522 lung 3.27% | 786-0 renal -3.44% | K-562 leukemia 2.97% | SF-268 CNS -1.07% | SF-295 CNS -32.4% | SF-539 CNS -18.5%

COc1ccc(-c2cc(Nc3ccnc(N4CCOCC4)n3)on2)cc1
active: NCI-H522 lung 4.99% | COLO 205 colon 2.68% | RXF 393 renal -6.95% | SF-539 CNS -31.9%
inactive: NCI-H23 lung 36.8% | NCI-H226 lung 31.8% | NCI-H322M lung 47.1% | HOP-62 NSCLC 40.9% | NCI-H460 lung 14.5% | HOP-92 NSCLC 74.8% | A549/ATCC NSCLC 30.4% | 786-0 renal 35.6% | DU-145 prostate 19.6% | K-562 leukemia 13.1% | MALME-3M melanoma 87.2% | MDA-MB-231 breast 57.9% | SF-268 CNS 62.6% | SF-295 CNS 39.3% | UACC-257 melanoma 72.7% | M14 melanoma 26.9%
